Rows were chosen to be rich in hits. Some 2.1% of all compounds tested hit in one or more screens of this group.
Rce1 inhib = yeast Rce1p protease inhibitors, primary screen, biochemical, fluorescence, cell-free homogeneous. CAAX prenyl protease 2 (Saccharomyces cerevisiae (strain ATCC 204508 / S288c)), Q03530. AID 2563, 2010. calls only. yeast membranes, quenched prenylated peptide cleavage fluorescence. 290,000 compounds, 0.27% hits;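 active = fall in fluorescence gain of 50% or more versus controls, with final raw signal at or below 3038400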;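 also: plate controls were neutral control wells for no effect and wells lacking membranes for full effect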
ADAM17 inh = ADAM17 inhibitors, primary screen, biochemical, QFRET | recombinant ADAM17, EDANS/DABCYL FRET peptide cleavage | inhibition, % at 6.95 µM | 370,000 compounds, 0.83% hits;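 active = inhibition above the mean of compounds lying between control limits plus 3 SD, set per campaign, cut at about 8.5% in these data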;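 also: 0% = DMSO-only wells as the low control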
PLCg1 inh = PLC-gamma1 enzyme inhibitors, primary screen, biochemical, fluorescence, purified enzyme. fluorogenic substrate. 1-phosphatidylinositol 4,5-bisphosphate phosphodiesterase gamma-1 (Homo sapiens), P19174. inhibition, % at 12.2 µM. 370,000 compounds, 0.84% hits; in the data active = inhibition above about 9.5%
ADAM10 inh = human ADAM10 inhibitors, primary screen, biochemical, QFRET, HTS. AID 720582, 2013. Disintegrin and metalloproteinase domain-containing protein 10 (Homo sapiens), O14672. inhibition, % at 7 µM. recombinant ADAM10, EDANS/DABCYL FRET peptide cleavage, 3 h. 370,000 compounds, 0.62% hits;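 active = inhibition above a per-campaign cutoff equal to the mean of compounds falling between control-based bounds plus 3 SD, cut at about 20% in these data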;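 also: 0% = DMSO wells while the 100% control is not disclosed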
PLCb3 inh = human PLC-beta3 inhibitors, primary screen, biochemical, fluorescence; Purified PLC-beta3, fluorogenic substrate; inhibition, % at 12.2 µM; 370,000 compounds, 0.18% hits; AID 720704, 2013; in the data active = inhibition above about 11%;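 also: 0% = median of compound wells on plate and 100% = full blocker control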
Target sequence (Q01970 whole entry, looked up): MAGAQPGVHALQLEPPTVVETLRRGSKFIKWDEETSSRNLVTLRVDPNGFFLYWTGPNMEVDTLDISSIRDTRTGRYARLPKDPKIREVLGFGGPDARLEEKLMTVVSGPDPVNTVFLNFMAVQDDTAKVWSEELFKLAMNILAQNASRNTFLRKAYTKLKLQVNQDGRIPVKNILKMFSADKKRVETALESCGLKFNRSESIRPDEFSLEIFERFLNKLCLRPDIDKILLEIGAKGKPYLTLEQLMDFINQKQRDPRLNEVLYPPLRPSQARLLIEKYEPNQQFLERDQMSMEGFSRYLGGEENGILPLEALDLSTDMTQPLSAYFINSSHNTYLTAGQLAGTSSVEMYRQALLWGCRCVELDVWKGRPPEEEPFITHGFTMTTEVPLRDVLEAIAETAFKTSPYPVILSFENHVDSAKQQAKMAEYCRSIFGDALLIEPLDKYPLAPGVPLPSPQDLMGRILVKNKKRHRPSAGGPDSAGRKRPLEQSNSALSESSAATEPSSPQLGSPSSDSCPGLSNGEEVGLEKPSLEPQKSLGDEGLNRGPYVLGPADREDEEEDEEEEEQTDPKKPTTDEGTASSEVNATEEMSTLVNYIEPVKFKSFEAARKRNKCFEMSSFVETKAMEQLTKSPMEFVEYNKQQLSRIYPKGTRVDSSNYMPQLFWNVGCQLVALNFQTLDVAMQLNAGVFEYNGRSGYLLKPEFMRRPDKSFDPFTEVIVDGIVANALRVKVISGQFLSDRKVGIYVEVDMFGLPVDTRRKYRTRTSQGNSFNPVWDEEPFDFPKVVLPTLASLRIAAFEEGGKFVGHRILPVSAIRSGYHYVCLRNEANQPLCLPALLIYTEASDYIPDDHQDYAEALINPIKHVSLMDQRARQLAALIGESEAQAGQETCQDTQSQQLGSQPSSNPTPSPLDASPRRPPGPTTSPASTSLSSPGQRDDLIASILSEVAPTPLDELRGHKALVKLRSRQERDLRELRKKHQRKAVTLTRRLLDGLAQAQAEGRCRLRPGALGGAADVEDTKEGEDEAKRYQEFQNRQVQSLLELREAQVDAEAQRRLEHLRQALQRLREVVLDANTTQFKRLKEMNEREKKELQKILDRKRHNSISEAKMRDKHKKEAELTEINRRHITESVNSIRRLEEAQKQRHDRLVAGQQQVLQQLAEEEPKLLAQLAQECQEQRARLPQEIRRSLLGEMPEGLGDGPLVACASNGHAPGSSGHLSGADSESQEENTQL
ADAM10 confirm = human ADAM10 inhibitors, confirmation, biochemical, QFRET, triplicate; shares compounds with ADAM10 inh; ADAM10 QFRET peptide cleavage, EDANS fluorescence; inhibition, % at 6.95 µM; 2,100 compounds, 1% hits; AID 743208, 2013;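 active = inhibition above about 20% chosen separately for each screening run, limit read from the data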;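 also: 0% = DMSO wells and 100% = marimastat wells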
ADAM17 ctr = ADAM17 inhibitors, counter-screen for ADAM10 exosite inhibitor project, biochemical, QFRET, high throughput; inhibition, % at 6.95 µM; AID 743214, 2013; 2,100 compounds, 0.5% hits; shares compounds with ADAM10 inh; ADAM17 QFRET peptide cleavage, EDANS fluorescence;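 active = mean triplicate inhibition above the solvent-only control wells' mean plus 3 SD, cut at about 12% in these data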;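 also: 0% = DMSO wells and 100% = marimastat wells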
ADAM10 ctr = ADAM10 inhibitors, counter-screen for ADAM17 exosite inhibitor project, biochemical, FRET, human ADAM10. recombinant ADAM10, EDANS/DABCYL FRET peptide cleavage, 3 h. AID 743256, 2014. inhibition, % at 6.95 µM. shares compounds with ADAM17 inh. 2,900 compounds, 47% hits;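 active = mean inhibition over the triplicate runs exceeds the activity threshold set in the earlier primary screen, cut at about 20% in these data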;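 also: 0% = DMSO wells and 100% = marimastat wells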
ADAM17 confirm = ADAM17 inhibitors, hit retest, confirmation, biochemical, QFRET peptide cleavage; shares compounds with ADAM17 inh; recombinant ADAM17, EDANS/DABCYL QFRET peptide cleavage; inhibition, % at 6.95 µM; 2,900 compounds, 65% hits;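 active = mean inhibition across replicates above the hit cutoff set in the primary screen, cut at about 8.5% in these data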;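 also: 0% = DMSO wells and 100% = marimastat wells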
Active calls of the source: *.

O=C1NC(Cc2ccccc2)c2nc3ccccc3c(=O)n2-c2cc(Cl)ccc21 (configuration not stated) was read as ADAM17 inh 17*, PLCg1 inh 9, ADAM10 inh 25*, PLCb3 inh 6, ADAM10 confirm 4, ADAM17 ctr 1, ADAM10 ctr 23* and ADAM17 confirm 12*.
Screening CC(C)(C)c1ccc(-c2nnc(SCC(=O)Nc3cccc4ccccc34)n2Cc2ccco2)cc1 returned ADAM17 inh 9.2*, PLCg1 inh 5, ADAM10 inh 20*, PLCb3 inh 2, ADAM10 confirm 6, ADAM17 ctr 2, ADAM10 ctr 36* and ADAM17 confirm 17*.
Screening CC(O)(c1ccc(F)c(F)c1)c1nc(-c2cccc(C#N)c2)cs1 (configuration not stated) returned ADAM17 inh 7, PLCg1 inh 2, ADAM10 inh 19 and PLCb3 inh 0.
For CCN(c1ccccc1)S(=O)(=O)c1ccc(C(=O)Nc2cccc(NC(C)=O)c2)cc1 the results were ADAM17 inh 8.9*, PLCg1 inh 2, ADAM10 inh 22*, PLCb3 inh 2, ADAM10 confirm 8, ADAM17 ctr 2, ADAM10 ctr 3 and ADAM17 confirm 3.
Screening COc1ccc(CN(C(=O)c2nsc(Cl)c2Cl)C(C(=O)NC2CCCCC2)c2ccc(OC)cc2)cc1 (configuration not stated) returned Rce1 inhib inactive, ADAM17 inh 8.8*, PLCg1 inh 6, ADAM10 inh 28*, PLCb3 inh 6, ADAM10 confirm 7, ADAM17 ctr 2, ADAM10 ctr 8 and ADAM17 confirm 9.6*.
Screening O=C(Nc1cccc(Cl)c1)OCCOCCOC(=O)Nc1cccc(Cl)c1 returned ADAM17 inh 9.8*, PLCg1 inh 5, ADAM10 inh 21*, PLCb3 inh 0, ADAM10 confirm 4, ADAM17 ctr 2, ADAM10 ctr 20 and ADAM17 confirm 13*.
`CN1CCN(S(=O)(=O)c2cccc(C(=O)NCCOc3ccccc3)c2)CC1` gave Rce1 inhib inactive, ADAM17 inh 1, PLCg1 inh 2, ADAM10 inh 5 and PLCb3 inh 2.
CCOC(=O)c1ccc(NC(=O)Cn2nnc(-c3ccccc3C)n2)cc1 was read as Rce1 inhib inactive, ADAM17 inh 10*, PLCg1 inh -5, ADAM10 inh 22*, PLCb3 inh -5, ADAM10 confirm 6, ADAM17 ctr 1, ADAM10 ctr 41* and ADAM17 confirm 24*.
For O=C(c1ccc(COc2ccccc2Br)o1)N1CCN(c2ccccn2)CC1 the results were Rce1 inhib inactive, ADAM17 inh 6, PLCg1 inh 5, ADAM10 inh 10 and PLCb3 inh -1.
Screening CC1CCCN(C(=O)COC(=O)COc2ccc(C#N)cc2)C1 (configuration not stated) returned ADAM17 inh -2, PLCg1 inh 2, ADAM10 inh -11 and PLCb3 inh -8.
`CCN(CC)C(=O)COc1ccc(/C(C)=N/Nc2ncc(Cl)cc2Cl)cc1` gave ADAM17 inh -4, PLCg1 inh -3, ADAM10 inh -5 and PLCb3 inh -13.
For O=C(NC1CCCN(Cc2ccccc2F)C1)c1cccs1 (configuration not stated) the results were Rce1 inhib inactive, ADAM17 inh 2, PLCg1 inh -1, ADAM10 inh -2 and PLCb3 inh -5.
COc1ccc(C[C@H]2CN3C(=NC[C@H]3Cc3ccccc3)N2CCNC(=O)c2ccc(C)c(Br)c2)cc1 was read as Rce1 inhib inactive.
`COc1cc(/C=C/C=C2/CC/C(=C/C=C/c3ccc(O)c(OC)c3)C2=O)ccc1O` gave ADAM17 inh 17*, PLCg1 inh -33, ADAM10 inh 22*, PLCb3 inh -63, ADAM10 confirm 2, ADAM17 ctr 1, ADAM10 ctr 6 and ADAM17 confirm 5.
`Cc1ccc(SCC2(O)CCN(S(=O)(=O)c3ccc(Cl)cc3)CC2)cc1` gave Rce1 inhib inactive, ADAM17 inh 17*, PLCg1 inh 8, ADAM10 inh 29*, PLCb3 inh 7, ADAM10 confirm 3, ADAM17 ctr 0, ADAM10 ctr 28* and ADAM17 confirm 16*.
`CC(C)C1C(=O)N(Cc2cn(CC3CCCCC3)nn2)CCS(=O)(=O)N1Cc1ccc(-c2ccccc2)cc1` (configuration not stated) gave ADAM17 inh 11*, PLCg1 inh 4, ADAM10 inh 22*, PLCb3 inh 5, ADAM10 confirm 14, ADAM17 ctr 3, ADAM10 ctr 38* and ADAM17 confirm 15*.
`COc1ccc(/C=N/NC(=O)Cc2csc(Nc3cccc(C(F)(F)F)c3)n2)cc1C` gave Rce1 inhib inactive, ADAM17 inh 13*, PLCg1 inh 4, ADAM10 inh 28*, PLCb3 inh 1, ADAM10 confirm 6, ADAM17 ctr 2, ADAM10 ctr 33* and ADAM17 confirm 20*.
